Compound activity (PubChem)
USP1 inh = inhibitors of human USP1/UAF1 deubiquitinase; O94782; recombinant USP1/UAF1, Ub-Rhodamine cleavage fluorescence; Potency, µM (series often up to 57.1 µM), without a hit: at the top dose activity change, negative = inhibition, actives largely listed as inhibitors; actives 0.23% (n = 390,000); note: potency is the fitted concentration of half-maximal effect; nearly all actives have a fitted effect of over 60% in size
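USP1/UAF1 complex (1 nM) preincubated 15 min at room temperature with compound, then Ub-Rho substrate (150 nM final) added. Kinetic fluorescence at 480/540 nm over 6 reads at 60 s intervals; 50 mM HEPES pH 7.8, 0.5 mM EDTA, 0.1 mg/ml BSA, 1 mM TCEP, 0.01% Tween-20.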
Tau fibril FP = inhibitors of human tau fibril formation; K18 P301L tau heparin fibrillization, Alexa594 FP, 6 h; actives 0.39% (n = 280,000); AID 1468; Potency, µM (series often up to 57.7 µM), inactives show top-dose activity, negative = inhibition, hits mostly inhibitors; P10636; note: potency is the fitted concentration of half-maximal effect; nearly all actives have a fitted effect of over 55% in size
Target sequence (P10636 561-689 P618L limits assumed): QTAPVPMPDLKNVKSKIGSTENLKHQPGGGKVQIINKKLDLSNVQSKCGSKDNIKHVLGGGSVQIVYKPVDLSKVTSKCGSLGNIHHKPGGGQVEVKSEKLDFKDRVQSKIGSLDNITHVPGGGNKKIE
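Human tau K18 […] P301L fragment, 15 uM unlabeled plus 0.24 uM Alexa 594-labeled tau (final), with compound and 20 uM heparin in 100 mM sodium acetate pH 7; 6 hr at 37 C, then Alexa 594 FP read.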
Tau fluor cs = counter-screen for tau fibril formation inhibitors; actives 0.93% (n = 280,000); Potency, µM (titrated, usually from 57.7 µM), inactives show top-dose activity change, negative = decrease; tau K18 P301L Alexa594 fluorescence, heparin fibrillization; note: potency is the fitted concentration of half-maximal effect; nearly all actives have a fitted effect of over 55% in size
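Human K18 P301L tau (15 uM unlabeled plus 0.24 uM Alexa 594-labeled, final) in 100 mM sodium acetate pH 7 was mixed with compound and 20 uM heparin and incubated 6 hr at 37 C.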
Coupling enz = inhibits coupling enzyme system, counter-screen for aldolase hits; coupling enzyme system counterscreen, AmpLite Red fluorescence; activity change, negative = inhibition, % at 58.2 µM, hits read low; actives 0.67% (n = 290,000); in the data active = activity change below about -30%
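Final compound at 57.5 uM, incubated 10 min at RT with coupling enzyme reagent (glyceraldehyde-3-phosphate), then 20 min with substrate and AmpLite Red detection. Fluorescence read at 525/598 nm; tests interference with the coupling assay, not aldolase inhibition.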
Tau ThT inhib = blocks human tau fibril formation measured by thioflavin T; P10636; recombinant tau K18 P301L (four-repeat tau fragment), heparin-induced fibrillization, ThT fluorescence; Potency, µM (top dose mostly 57.4 µM), for the others: at the highest dose activity, negative = inhibition, most hits filed as inhibitors; actives 2.1% (n = 270,000); AID 1460; note: potency is the fitted concentration of half-maximal effect; nearly all actives have a fitted effect of over 55% in size
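K18 P301L tau (15 uM + 0.24 uM Alexa 594-tagged), heparin 20 uM, NaOAc pH 7, 6 h 37 C; ThT 30 uM, 1 h RT, ex 450/em 510 nm.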
Numbers without * were called inactive; ? = inconclusive; . = no result given; [ ] = another dose, or the depositor's remark. The list is not random: actives were taken first. Their share in the collection is about 2.3%. Unless noted, calls come from the whole dose curve; as a rule, active = well fitted curve in the direction sought with a large enough effect; inconclusive = small, poorly fitted or top-dose-only effect, or another doubt; inactive = no such curve, though single readings can be large; an effect the other way counts as inactive or inconclusive. % is set by controls: 0 for no effect and ±100 for the full control effect.

SMILES | USP1 inh | Tau fibril FP | Tau fluor cs | Coupling enz | Tau ThT inhib
COc1cccc(-c2nc(CS(=O)(=O)CC(=O)NCc3ccc4c(c3)OCO4)c(C)o2)c1 | -13% | . | . | 12 | .
NC(=O)N/N=C/c1ccc(-c2ccc([N+](=O)[O-])cc2)o1 | -13% | 2% | ? | 3 | .
O=C1c2ccccc2C(=O)N1Nc1ccccc1 | 1% | -9% | -2% | -3 | 3%
N#C/C(=C\c1c[nH]c2ccccc12)C(=O)NC1CC1 | -4% | . | . | -11 | .
CCOC(=O)c1cnc2ccc(OCC)cc2c1NCc1ccccc1 | -25% | -8% | -18% | -44* | ?
Cc1ccc2nc(NS(C)(=O)=O)sc2c1 | -22% | 6% | 3% | 2 | -3%
Cc1ccc(CN2c3ccccc3-c3nc(SCC(=O)Nc4c(C)cc(C)cc4C)ncc3S2(=O)=O)cc1 | -19% | ? | -21% | . | -4%
CC1SC(c2ccccc2Cl)NC1=O (configuration not stated) | 5% | 3% | -3% | 0 | -3%
Nc1cc2nc3ccccc3oc-2cc1=O | -24% | 11µM* | ? | -25 | 7.1µM*
CCOC(=O)c1c(NC(=O)C(C)Oc2ccccc2F)sc(C(C)=O)c1C (configuration not stated) | -19% | -12% | -5% | . | -2%
CC(=O)Cn1cnc2c(sc3nc(C)cc(C)c32)c1=O | -8% | 3% | -3% | 0 | -4%
NC(=S)N/N=C/c1ccc(-c2cccc([N+](=O)[O-])c2)o1 | -11% | 3% | -27% | -1 | ?
CC1=CC(C)(C)n2c(O)c(N=N)c3cc(C)cc1c32 | -17% | ? | ? | 0 | 28µM*
CC1CN(CC(=O)NCc2ccccc2)CC(C)O1 (configuration not stated) | -12% | . | . | 2 | .
CCOC(=O)CNC(=O)O[C@@H]1C(=O)c2ccc(OC)cc2O[C@H]1c1ccc2c(c1)OCO2 | . | -15% | -25% | 0 | ?
CS/C(N)=N/N=C/c1cc(Br)cc(Br)c1O | -9% | ? | ? | 1 | ?
CNS(=O)(=O)c1cn(CC(=O)Nc2ccc(C)c(N(C)C)c2)cc1S(=O)(=O)NC | 3% | 1% | -7% | . | 6%
CCOC(=O)c1c(C)[nH]c(C)c1S(=O)(=O)N1CCCC(C(=O)NCc2ccc(Cl)cc2)C1 (configuration not stated) | -25% | -3% | -3% | . | 9%
O=S(=O)(NCc1ccc(F)cc1)c1ccc2[nH]c3c(c2c1)CCCCC3 | -12% | -5% | 16µM*[quencher] | . | -1%
Cc1[nH]c2ccccc2c1[C@H]1[C@@H](CC#N)C1(C)C | -19% | ? | ? | -46* | -2%
O=C1C(c2cc(=O)c3ccccc3[nH]2)=C(O)c2ccccc21 | -22% | 10% | -10% | -19 | 4.5µM*
O=C1C=C(c2c(O)ccc3ccccc23)c2ccccc2C1=O | 28µM* | . | . | . | .
COc1ccc(OC)c(NC(=O)C(C)n2c(=O)cc(C)c3c(C)nn(-c4ccccc4)c32)c1 (configuration not stated) | -20% | -13% | -20% | . | -1%
Cc1c(O)ccc(/C(Cc2ccc3ccccc3n2)=N\N)c1O | -22% | 9% | 11µM*[quencher] | -1 | 7.1µM*
CC(C)(C)CN1CCNC(=O)C1CC(=O)N1CCN(c2ccccc2)CC1 (configuration not stated) | -14% | 3% | -9% | -38* | -13%
SMILES | USP1 inh | Tau fibril FP | Tau fluor cs | Coupling enz | Tau ThT inhib
Cc1ncc(CCl)c2c1OC(C)(C)OC2 | -11% | -2% | -9% | -38* | -7%
COc1cc(C(=O)OCc2nc3ccsc3c(=O)[nH]2)c([N+](=O)[O-])cc1OC | -8% | . | . | . | .
COc1cc(/C=C2\SC(=S)N(Nc3ncc(C(F)(F)F)cc3Cl)C2=O)ccc1O | -23% | -15% | 14µM*[quencher] | -6 | 16µM*
COc1ccc(NC(=O)C/C(C)=N/NC(=O)C2CCCCC2)c([N+](=O)[O-])c1 | -11% | . | . | 2 | .
Cc1nc(NC(=O)/C=C/c2ccccc2)n[nH]1 | -6% | ? | -3% | 0 | 16µM*
CCNc1ncc2nc(-c3cc(F)cc(F)c3)c(=O)n(Cc3cccs3)c2n1 | . | . | . | 1 | .
S=C(c1ccc(-c2ccc(Cl)cc2)o1)N1CCCCC1 | -19% | -3% | -15% | 0 | ?
COc1ccc(N2CCN(c3csc4ccccc4c3=O)CC2)cc1 | -5% | -5% | ? | . | 11µM*
Cc1cc(N/N=C/c2ccc(N(C)C)cc2)nc(NCc2ccccc2)n1 | -22% | 4% | 7.9µM*[quencher] | 2 | 4µM*
C=CCNc1nc2c3ccccc3n(C(C)=O)c2s1 | ? | ? | ? | -23 | 28µM*
Cc1ccccc1NS(=O)(=O)c1ccc2[nH]cc(C(=O)NCCc3ccccc3)c(=O)c2c1 | -23% | 11µM* | ? | . | 8%
O=C(Cn1c(-c2ccccc2)noc1=O)Nc1ccc(S(=O)(=O)N2CCOCC2)cc1 | -22% | -8% | -1% | -3 | 7%
CC(CCc1ccccc1)NS(=O)(=O)c1ccccc1F (configuration not stated) | -2% | . | . | 3 | .
COC(=O)c1ccccc1NC(=O)c1cnc(Nc2ccc(OC)cc2)c2ccccc12 | -19% | 0% | 4.5µM*[quencher] | . | ?
COc1ccc(/C=C/C(=O)N2CC(C)OC(C)C2)cc1OC (configuration not stated) | 6% | . | . | 2 | .
CS(=O)(=O)NCCCNc1ccc(C(F)(F)F)cc1[N+](=O)[O-] | -14% | 1% | -1% | 2 | .
Nc1ccc(Nc2ccccc2N)cc1 | ? | ? | 14µM*[quencher] | -31* | 16µM*
COc1ccc(CNc2ccc3cn[nH]c3c2)c(OC)c1OC | ? | ? | ? | -47* | 28µM*
COc1cccc(C(=O)N2CCC(C(=O)Nc3cccc(Cl)c3)CC2)c1 | -18% | -15% | -19% | . | -4%
CCCSc1nnc(NC(=O)c2sc3nc(-c4cccs4)ccc3c2N)s1 | ? | -4% | ? | 0 | 7.9µM*
CC(C)COc1ccc(C(=O)N2CCCCC2CCN2CCOCC2)cc1 (configuration not stated) | -19% | 1% | 5% | . | 2%
[O-]/[N+](=C\c1ccncc1)c1ccc(Br)cc1 | -7% | ? | -25% | -6 | 32µM*
